Compound activity deposited in PubChem BioAssay by several laboratories.
Anthrax LF prot – inhibitors of Bacillus anthracis lethal factor protease; AID 588501; multiplex microsphere protease cleavage assay, LF; inhibition, % at 10 µM; hit rate 0.12% among 360,000; P15917
BoNT-A LC inh2 – blocks Botulinum neurotoxin A light chain protease | multiplex microsphere protease substrate cleavage, flow cytometry | inhibition, % at 10 µM | hit rate 0.17% among 360,000 | AID 588499
Autofluor counter – counter-screen for toxin protease inhibitors: compound fluorescence; compound autofluorescence counterscreen, microsphere flow cytometry; stronger effect = higher value; fluorescence intensity (concentration not given with the values); hit rate 3.1% among 360,000; AID 624483; in the data active = fluorescence intensity above about 16000; inconclusive = no clear call, values can overlap the other calls
BoNT-F LC inh – BoNT F light chain protease inhibition. Multiplex microsphere protease cleavage assay, flow cytometry. inhibition, % at 10 µM. hit rate 0.22% among 360,000. AID 588497; in the data active = inhibition above about 35%, passing the limit was not always enough; inconclusive = no clear call, values can overlap the other calls
Vc quorum ag – quorum light induction in luxS cqsA deficient V. cholerae | V. cholerae BH1578 lux reporter, luminescence, 6 h | activation, % at 18.7 µM | hit rate 0.16% among 350,000 | AID 588436; in the data active = activation mostly above about 9.7%, no sharp cut-off; inconclusive = no clear call, values can overlap the other calls; inactive = mostly below about 3.7%
MazF activator – increases E. coli MazEF RNase cleavage of RNA; activation, % at 20 µM; P0AE70; FAM/BHQ RNA-DNA oligo cleavage fluorescence, 5 h; AID 504720; hit rate 0.32% among 350,000; in the data active = activation above about 50%
Of the large screens only hits and unclear results are named; the others gave an inactive call. Sampled rows, rich in hits. Any-hit rate of the full collection: about 3.9%. Cut-off read from the data, not from the text of the source, unless noted: active = inhibition above about 30%; inconclusive = no clear call, values can overlap the other calls; inactive = below that.

Cc1ccccc1C(=O)Nc1cccc(NC(=S)NC(=O)c2cccs2)c1	Autofluor counter inconclusive, Vc quorum ag active
Cc1nc2c(C(=O)NCc3ccc4c(c3)OCO4)c[nH]n2c(=O)c1Cl	Autofluor counter 25275
CC(CNC(=O)Cn1cnc2c(NCc3ccccc3)ncnc21)c1ccccc1 (centres undefined)	none
COC(=O)c1ccccc1CON1C(=O)C(C)(C)N(OCc2ccccc2C(=O)OC)C(=O)C1(C)C	Autofluor counter 16139
Cc1cccc(-n2nnnc2SCn2nnc3ccccc3c2=O)c1	Autofluor counter 20246
CCOC(=O)CNc1c(-c2ccc(O)cc2)nc2ccccn12	Autofluor counter 23116
CN(C)c1ccc(CNC(=O)C2(C)Cc3c(-c4cccc(C(N)=O)c4)ccnc3O2)cc1 (centres undefined)	none (no result: MazF activator)
CCn1c(CNC(=O)c2ccccc2F)cc2cc(C)ccc21	BoNT-F LC inh inconclusive
CCCCn1cnc2cc(NCc3ccncc3)ccc21	Autofluor counter 19414
Cc1ccc(CNC(=O)Cn2ccc3cc(S(=O)(=O)N4CCCCCC4)ccc32)cc1	none
O=C(CSc1ccc2nnc(CCNC(=O)c3ccc(F)cc3)n2n1)NCC1CCCO1 (centres undefined)	none
CC1CCCCN1C/C=C/c1ccccc1[N+](=O)[O-] (centres undefined)	Autofluor counter 23342
CCCn1c(-c2cccnc2Cl)nc2cc(Cl)c(Cl)cc21	Autofluor counter 21449
COc1ccc(S(=O)(=O)NCc2cccnc2)cc1C(=O)Nc1ccccc1	none (no result: Vc quorum ag)
COc1ccc(-c2noc(=O)n2CC(=O)N2CCC(Cc3ccccc3)CC2)cc1	none
COc1cccc(-c2cc(C(=O)NCC3CCCO3)c3cc(C)cc(C)c3n2)c1 (centres undefined)	none (no result: Vc quorum ag)
O=C(C1CCCCN1S(=O)(=O)c1ccccc1)N1CCN(C(c2ccccc2)c2ccccc2)CC1 (centres undefined)	Autofluor counter 20580
O=C1c2ccccc2C(=O)N1CCCn1ccnc1	BoNT-F LC inh inconclusive
O=C(CN(CCc1ccccc1)C(=O)c1csnn1)NCc1ccc(F)cc1	none
COc1cccc(-c2nn3c(-c4cccc(C)c4)nnc3s2)c1	Autofluor counter 17527
CC(C)On1c(SC(C)C)nc2ccccc2c1=O	Autofluor counter 22943
COCc1cc(C)nc(Nc2ccccc2C)c1C#N	BoNT-A LC inh2 inconclusive, Autofluor counter 20149
COc1ccc(-c2cc(C(=O)Nc3c(C)nn(Cc4ccccc4)c3C)no2)cc1	Autofluor counter 24465
Nc1nc(N)c2cc(CNc3ccc(Cl)c(Cl)c3)ccc2n1	none
CCCC(=O)Nc1ccc(C(=O)NNC(=O)c2cccs2)cc1	Autofluor counter 22535
O=C1NC(Cc2ccccc2)c2nc3cc(Cl)ccc3c(=O)n2-c2ncccc21 (centres undefined)	none
COc1ccc(-c2nc3nc(C)c(Cc4ccccc4)c(=O)n3[nH]2)cc1	Autofluor counter 22311
CCOC(=O)CNc1c(-c2ccccc2)nc2ccc(Cl)cn12	none
COc1cccc(CN2CCNC(=O)C2CC(=O)N(Cc2cnn(C)c2)C(C)C)c1 (centres undefined)	none
Cc1ccc(N2C(=O)CS(=O)(=O)CC2=O)cc1	none
Cc1ccc(S(=O)(=O)N2CCN(S(=O)(=O)N3CCOCC3)CC2)cc1C	Autofluor counter 16305
Cc1cc(N2CCN(S(=O)(=O)c3ccc(Br)cc3)CC2)n2ncnc2n1	none
Nc1ccccc1-c1nc2ccccc2s1	none
CCOc1nc(-c2ccc(Cl)cc2Cl)ccc1C#N	Autofluor counter inconclusive
COc1ccccc1NC(=O)c1ccc(NC(=O)Cc2n[nH]c(=O)c3ccccc23)cc1	MazF activator 72
N#C/C(=C/c1ccc(N2CCCCCC2)o1)c1ccc(F)cc1	none
CCOc1cccc(-c2nnc3sc(-c4cccs4)nn23)c1	Autofluor counter 17165
O=C1c2ccccc2C(=O)c2c([N+](=O)[O-])ccc(O)c21	BoNT-F LC inh inconclusive
Cc1ccc(S(=O)(=O)NC2(C(=O)O)CCCCC2)cc1	Autofluor counter 23381
CN(C)S(=O)(=O)c1cc(NC(=O)CNCCN2CCOCC2)ccc1Cl	none
CCN(CC)c1ccc(O)c(C=Nc2ccc(C)c(C)c2)c1	BoNT-A LC inh2 50
